Data published in PubChem BioAssay (NCI).
Compounds without any hit were thinned out: in the full panel of roughly 83,000, 20% have a hit.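 Cells were grown in 96-well plates and exposed to the test compound at a single concentration for 48 hours; results are reported as percent growth, with values below 10 considered active.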 A number with no mark means an inactive call. Calls of active or inactive are those of the source.

Experiments:
Experiment in all cases: NCI-60 one-dose screen, 48 h (100 = growth as untreated, 0 = no growth, -100 = all killed)
Conditions in all cases: 10 µM unless noted
NCI-H23 lung = test system: NCI-H23 lung
NCI-H226 lung = test system: NCI-H226 lung
NCI-H322M lung = test system: NCI-H322M lung
HOP-62 NSCLC = test system: HOP-62 NSCLC
NCI-H460 lung = test system: NCI-H460 lung
HOP-92 NSCLC = test system: HOP-92 NSCLC
NCI-H522 lung = test system: NCI-H522 lung
A549/ATCC NSCLC = test system: A549/ATCC NSCLC
786-0 renal = test system: 786-0 renal
COLO 205 colon = test system: COLO 205 colon
DU-145 prostate = test system: DU-145 prostate
K-562 leukemia = test system: K-562 leukemia
MALME-3M melanoma = test system: MALME-3M melanoma
MDA-MB-231 breast = test system: MDA-MB-231 breast
RXF 393 renal = test system: RXF 393 renal
SF-268 CNS = test system: SF-268 CNS
SF-295 CNS = test system: SF-295 CNS
SF-539 CNS = test system: SF-539 CNS
UACC-257 melanoma = test system: UACC-257 melanoma
M14 melanoma = test system: M14 melanoma

| SMILES | growth (NCI-H23 lung) | growth (NCI-H226 lung) | growth (NCI-H322M lung) | growth (HOP-62 NSCLC) | growth (NCI-H460 lung) | growth (HOP-92 NSCLC) | growth (NCI-H522 lung) | growth (A549/ATCC NSCLC) | growth (786-0 renal) | growth (COLO 205 colon) | growth (DU-145 prostate) | growth (K-562 leukemia) | growth (MALME-3M melanoma) | growth (MDA-MB-231 breast) | growth (RXF 393 renal) | growth (SF-268 CNS) | growth (SF-295 CNS) | growth (SF-539 CNS) | growth (UACC-257 melanoma) | growth (M14 melanoma) |
| --- | --- | --- | --- | --- | --- | --- | --- | --- | --- | --- | --- | --- | --- | --- | --- | --- | --- | --- | --- | --- |
| COc1ccc2c(c1)c(-c1noc(C(=O)c3cn(C)c4ncc(Br)cc34)n1)cn2C | 30.1% | 26.6% | 92.9% | 53.1% | 76.7% | 7.92% (active) | 67.9% | 28.1% | 59% | 68.4% | 50.4% | 71% | 28.1% | 25.4% | 27.9% | 62.8% | 89% | 25.7% | 92.8% | 91.3% |
| CC(C)C1=NOC(=O)C1=Cc1cn(-c2ccco2)nc1-c1ccccc1 | 96.6% | 102% | 102% | 79.1% | 93.8% | 94.1% | 84.8% | 99.2% | 89.1% | 103% | 94.6% | 62.1% | 104% | 92% | 80.6% | 90.5% | 99.2% | 99.9% | 106% | 85.6% |
| O=C1COCCN1c1ccc(NCc2cn(Cc3ccc(F)cc3)c3ccccc23)cc1 | 58.9% | -56.5% (active) | 87.3% | 62.5% | 15.4% | 68.2% | 58.1% | 48.4% | 67.1% | 5.22% (active) | 81.6% | 27.7% | 61.5% | 85.3% | -3.08% (active) | 96.2% | 44.1% | 92.1% | 27.9% | 72.7% |
| O=C1CC(c2ccccc2)Cc2nc3ccc(Cl)cc3cc21 (stereo not given) | 36.4% | 20.8% | 39.8% | 35.9% | 3.33% (active) | 39.3% | 3.02% (active) | 23.3% | 37.6% | -31.7% (active) | 0.185% (active) | 6.83% (active) | 34% | 19.5% | 21.8% | 45.2% | -3.44% (active) | -12% (active) | 69.1% | 8.98% (active) |
| O=C(NCCCNC(=O)OCc1ccc2cccc(O)c2n1)OCc1ccc2cccc(O)c2n1 | 70% | 71.1% | 59.4% | 32.1% | 26.1% | 33.9% | 18.4% | 47.5% | 60.1% | 29.6% | 28.7% | 14.1% | 72.3% | 70% | 0.757% (active) | 54% | 38.7% | 35.1% | 53.9% | 38.9% |
| O=C(CSc1nc2ccc([N+](=O)[O-])cc2[nH]1)Nc1ccc(F)c(Cl)c1 | -7.69% (active) | 7.74% (active) | 37.1% | 35% | 11.1% | -36.9% (active) | -3.92% (active) | 23.4% | 21.9% | 24.7% | 32.2% | 11.9% | -5.67% (active) | 30.8% | 29.7% | 23.8% | 18.1% | 35% | 10.5% | 25.4% |
| COc1ccccc1S(=O)Nc1ccccc1 (stereo not given) | 104% | 102% | 94.9% | 124% | 93.6% | 98.5% | 74.9% | 74.4% | 103% | 117% | 116% | 104% | 86.2% | 92.5% | 100% | 100% | 98.5% | 109% | 78.4% | 111% |
